Assay results from PubChem BioAssay (NCATS).
Results filed as inconclusive are left out. Active and inactive are the calls of the source. Calls follow the shape of the dose curve; as a rule, active = well fitted curve in the direction sought with a large enough effect; inconclusive = small, poorly fitted or top-dose-only effect, or another doubt; inactive = no such curve, though single readings can be large; an effect the other way counts as inactive or inconclusive.

Key:
[1] = qHTS to identify inhibitors of the type 1 interferon - major histocompatibility complex class I in skeletal muscle: primary screen against the NCATS LOPAC collection (AID 1347405);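 also: human myoblasts with HiBiT tag on endogenous HLA-B stimulated by IFN-beta; lytic HiBiT luminescence reporting HLA-B protein level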
Method in brief: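 HLA-B HiBiT myoblasts, IFN-b 4 ng/ml, dexamethasone-free medium; compounds 7-pt 1:4.3 titration, top 46 uM final; 24 h at 37 C; Nano-Glo HiBiT lytic reagent, 10 min RT, luminescence.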

[2] = qHTS to identify inhibitors of the type 1 interferon - major histocompatibility complex class I in skeletal muscle: primary screen against the NCATS Pharmaceutical Collection (AID 1347407);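 also: luminescence of HiBiT knocked into endogenous HLA-B as interferon-induced MHC class I level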
Method in brief: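 A qHTS format is used: 8-point, 1:5 compound series with 46 uM top final concentration, applied alongside 4 ng/ml IFN-beta to HLA-B*08:01-HiBiT knock-in myoblasts. Luminescence is measured after 24 h treatment.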

[3] = qHTS for inhibitors of adenylyl cyclases using a fission yeast platform: a pilot screen against the NCATS LOPAC library (AID 1347410)
Method in brief: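 Inhibition of GNAS-stimulated AC9 activity in S. pombe was inferred from derepression of a PKA-repressed fbp1-GFP reporter, measured as cytometric fluorescence after 18 h at 30C with compounds at up to 57 µM.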

[4] = qHTS to identify inhibitors of the type 1 interferon - major histocompatibility complex class I in skeletal muscle: primary screen against the NCATS Mechanism Interrogation Plate v5.0 (MIPE) Libary (AID 1347411); also: nearly all actives have a fitted effect of over 65% in size
Method in brief: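 HLA-B HiBit myoblasts, dexamethasone-free medium + 4 ng/ml IFN-b, 24 h compound, 11-pt 1:3 from 46 uM final. Readout: Nano-Glo HiBiT lytic luminescence after 10 min lysis, RT.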

[5] = molecular target: Protein phosphatase 1D (Homo sapiens) (UniProt O15297); experiment: RapidFire Mass Spectrometry qHTS Assay for Modulators of WT P53-Induced Phosphatase 1 (WIP1) (AID 1347424);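 also: amount of dephosphorylated VEPPL-S-QETFS peptide product formed by WIP1; series mostly up to about 63 µM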
Method in brief: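 Mass-spectrometric measurement of dephosphorylated peptide after a 5 min room-temperature reaction of 10 nM WIP1 with 2 uM phosphopeptide, following 1 h compound preincubation in 30 mM MgCl2 buffer.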

[6] = molecular target: Protein phosphatase 1D (Homo sapiens) (UniProt O15297); experiment: Rhodamine-PBP qHTS Assay for Modulators of WT P53-Induced Phosphatase 1 (WIP1) (AID 1347425)
Method in brief: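 5 nM WIP1 + 10 uM Rh-PBP, 50 mM Tris pH 7.5, 30 mM MgCl2, 1 mM TCEP, 0.1 mM EGTA, BSA; cpds pinned, 1 hr RT; + 10 uM phosphopeptide; fluorescence 1-min reads x 11 min; delta = f1 - f0.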

[7] = Primary qHTS for inhibitors of La Crosse Virus (LACV) - induced cell death in SH-SY5Y cells (AID 1508616);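 also: top concentration of the series differs between compounds; higher means more rescue of cells from virus-induced death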
Method in brief: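 Cytopathicity rescue screen: compounds pinned onto SH-SY5Y cells, which are then infected with LACV (MOI 0.01) and held 6 days at 37C. Percent activity is scaled between infected DMSO control and uninfected DMSO control.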

[8] = molecular target: Calcium and integrin-binding protein 1 (Homo sapiens) (UniProt Q99828); experiment: Validation qHTS for Identification of Calcium Integrin Binding protein 1 (CIB1) Competitor (AID 1508618)
Method in brief: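 Displacement of FITC-alphaIIb peptide (100 nM) from CIB1-GST (1 uM) is monitored by polarization in quantitative HTS format; buffer carries 5 mM CaCl2 and 125 mM NaCl at pH 7.4, incubations are at room temperature.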

[9] = molecular target: Calcium and integrin-binding protein 1 (Homo sapiens) (UniProt Q99828); experiment: Primary qHTS for Identification of Calcium Integrin Binding Protein 1 (CIB1) Competitor (AID 1508620);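 also: GST tagged CIB1 binding a fluorescein labelled alphaIIb integrin peptide tracer; top concentration of the series differs between compounds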
Method in brief: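 Fluorescence polarization competition: CIB1-GST (1 uM final) preincubated with compound 15 min at room temperature, then FITC-labeled alphaIIb peptide (100 nM final) added for another 15 min. Polarization read at Ex 480/Em 540.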

[10] = Vero cells viability qHTS for Zika virus inhibitors (AID 1347167)
Method in brief: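 To flag cytotoxic protease inhibitors, viability is measured by ATP-dependent luminescence (CellTiter Glo) after cells attached overnight receive compound for 24 to 48 hours in DMEM with 4% FBS.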

[11] = Tertiary RLuc qRT-PCR qHTS assay for Zika virus inhibitors (AID 1347169); also: top concentration of the series differs between compounds; nearly all actives have a fitted effect of over 55% in size
Method in brief: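 Inhibition of ZIKV-RLuc replication in Vero cells, read as Renilla luminescence 1-1.5 hrs after live-cell substrate addition, following 48-72 hrs infection at MOI 1-2 in presence of compound.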

[12] = Validation qHTS assay for inhibitors of Activation Induced Cytidine Deaminase (AID): UDG Counterscreen signal (AID 1347427)
Method in brief: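 Fluorescence at 560 nm excitation, 665 nm emission reports UDG signal after 250 mM NaOH (2x) addition and 30 min. Enzymes (AID 1 uM, UDG 2 U/mL, at 4/3x) preincubated 10 min with compound, then 4 h with 4x 250 nM DJC20/DJC23 substrate at room temperature.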

[13] = molecular target: Single-stranded DNA cytosine deaminase (Homo sapiens) (UniProt Q9GZX7); experiment: Validation qHTS assay for inhibitors of Activation Induced Cytidine Deaminase (AID): AID signal (AID 1347429)
Method in brief: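 AID+UDG coupled FRET deamination; cpds up to 114 uM final; DJC20/DJC23 substrate, 4 hr RT; NaOH stop, 30 min RT; read Ex 540/Em 590.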

[14] = molecular target: Lysine-specific demethylase 5B (Homo sapiens) (UniProt Q9UGL1); experiment: Optimization screen for KDM5B Histone Demethylases FDH coupled qHTS against the LOPAC library (AID 1347166)
Method in brief: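 KDM5BDeltaAP (200nM final) in 50mM HEPES pH 7.5, 0.01% Tween-20 was preincubated with compound for 10 min at room temperature. A substrate mix of 12.5uM H3K4Me3, 25uM a-ketoglutarate, ascorbate, Fe2+, NAD+ and formaldehyde dehydrogenase was then added. NADH fluorescence (340/450 nm) was read initially and after 30 min.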

[15] = Counterscreen qHTS for small molecule stabilizers of the endoplasmic reticulum resident proteome: GLuc-NoTag assay (AID 1508627); also: potency is read from the fitted curve at half-maximal effect
Method in brief: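 Secreted GLuc lacking the SERCaMP modification is measured in SH-SY5Y cells exposed to compound for 19 h and then to thapsigargin (100 nM, 4 h) to deplete ER calcium; hits retested at 11 concentrations, up to 76.6 uM.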

Measured: Potency

Chain of Lysine-specific demethylase 5B (Homo sapiens) (Q9UGL1 whole entry, looked up): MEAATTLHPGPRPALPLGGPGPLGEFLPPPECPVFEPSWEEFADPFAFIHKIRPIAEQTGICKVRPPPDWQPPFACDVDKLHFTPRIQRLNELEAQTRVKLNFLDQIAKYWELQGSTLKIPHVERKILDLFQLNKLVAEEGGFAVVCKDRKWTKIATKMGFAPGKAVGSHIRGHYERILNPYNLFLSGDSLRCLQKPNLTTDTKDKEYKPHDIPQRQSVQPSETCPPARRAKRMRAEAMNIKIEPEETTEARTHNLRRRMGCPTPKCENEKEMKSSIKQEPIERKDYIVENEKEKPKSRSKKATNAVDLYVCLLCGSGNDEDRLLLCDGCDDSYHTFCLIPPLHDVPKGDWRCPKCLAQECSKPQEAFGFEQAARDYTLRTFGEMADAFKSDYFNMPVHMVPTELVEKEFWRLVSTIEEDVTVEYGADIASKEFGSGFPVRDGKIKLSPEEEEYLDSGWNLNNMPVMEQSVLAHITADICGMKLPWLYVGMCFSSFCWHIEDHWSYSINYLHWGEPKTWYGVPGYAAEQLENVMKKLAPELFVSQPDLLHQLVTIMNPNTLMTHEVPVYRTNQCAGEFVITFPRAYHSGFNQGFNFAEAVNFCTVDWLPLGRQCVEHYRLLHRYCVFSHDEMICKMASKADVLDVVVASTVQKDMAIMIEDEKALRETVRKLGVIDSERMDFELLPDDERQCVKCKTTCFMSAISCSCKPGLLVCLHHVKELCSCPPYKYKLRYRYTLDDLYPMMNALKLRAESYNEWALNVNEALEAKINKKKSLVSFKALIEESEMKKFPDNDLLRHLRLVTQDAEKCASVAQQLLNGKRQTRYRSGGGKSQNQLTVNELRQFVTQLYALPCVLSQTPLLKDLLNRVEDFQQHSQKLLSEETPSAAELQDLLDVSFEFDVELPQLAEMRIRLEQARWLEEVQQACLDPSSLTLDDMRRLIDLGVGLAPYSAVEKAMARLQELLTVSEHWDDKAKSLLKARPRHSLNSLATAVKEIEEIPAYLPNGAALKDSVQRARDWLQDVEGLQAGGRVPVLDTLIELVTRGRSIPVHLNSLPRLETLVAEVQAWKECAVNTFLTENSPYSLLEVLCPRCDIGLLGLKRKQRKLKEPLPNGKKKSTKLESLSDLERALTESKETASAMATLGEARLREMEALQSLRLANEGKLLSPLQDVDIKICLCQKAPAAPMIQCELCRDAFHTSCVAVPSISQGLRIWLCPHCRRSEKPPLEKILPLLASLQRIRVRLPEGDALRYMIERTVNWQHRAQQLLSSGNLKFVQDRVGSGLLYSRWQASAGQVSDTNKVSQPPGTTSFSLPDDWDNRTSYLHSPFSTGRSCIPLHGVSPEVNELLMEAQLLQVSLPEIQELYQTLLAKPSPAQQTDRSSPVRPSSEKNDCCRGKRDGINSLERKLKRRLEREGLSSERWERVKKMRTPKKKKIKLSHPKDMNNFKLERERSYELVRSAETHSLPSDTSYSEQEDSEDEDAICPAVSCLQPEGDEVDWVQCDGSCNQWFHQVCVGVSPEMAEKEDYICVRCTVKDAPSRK
Chain of Single-stranded DNA cytosine deaminase (Homo sapiens) (Q9GZX7 whole entry, looked up): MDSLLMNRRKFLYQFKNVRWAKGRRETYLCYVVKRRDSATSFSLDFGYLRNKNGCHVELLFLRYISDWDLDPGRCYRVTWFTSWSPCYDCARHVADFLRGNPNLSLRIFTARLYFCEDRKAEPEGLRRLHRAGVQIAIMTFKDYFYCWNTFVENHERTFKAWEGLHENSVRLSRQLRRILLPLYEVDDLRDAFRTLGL
Chain of Protein phosphatase 1D (Homo sapiens) (O15297 whole entry, looked up): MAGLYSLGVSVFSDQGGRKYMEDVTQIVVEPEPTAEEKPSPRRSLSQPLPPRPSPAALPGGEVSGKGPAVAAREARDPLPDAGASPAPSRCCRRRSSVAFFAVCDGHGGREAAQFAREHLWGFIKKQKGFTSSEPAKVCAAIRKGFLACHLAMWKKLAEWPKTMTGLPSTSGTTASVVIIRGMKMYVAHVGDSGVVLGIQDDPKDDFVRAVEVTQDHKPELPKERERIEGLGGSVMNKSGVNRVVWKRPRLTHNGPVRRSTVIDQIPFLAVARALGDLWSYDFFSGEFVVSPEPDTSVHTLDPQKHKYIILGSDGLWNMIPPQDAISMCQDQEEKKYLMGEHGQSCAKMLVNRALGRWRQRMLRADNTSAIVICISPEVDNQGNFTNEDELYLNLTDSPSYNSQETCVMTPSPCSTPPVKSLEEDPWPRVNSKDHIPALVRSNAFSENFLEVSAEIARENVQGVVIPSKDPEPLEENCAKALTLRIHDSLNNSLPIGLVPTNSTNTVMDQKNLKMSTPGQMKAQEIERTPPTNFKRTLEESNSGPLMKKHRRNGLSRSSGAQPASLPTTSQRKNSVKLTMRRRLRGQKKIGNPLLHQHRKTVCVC
Chain of Calcium and integrin-binding protein 1 (Homo sapiens) (Q99828 whole entry, looked up): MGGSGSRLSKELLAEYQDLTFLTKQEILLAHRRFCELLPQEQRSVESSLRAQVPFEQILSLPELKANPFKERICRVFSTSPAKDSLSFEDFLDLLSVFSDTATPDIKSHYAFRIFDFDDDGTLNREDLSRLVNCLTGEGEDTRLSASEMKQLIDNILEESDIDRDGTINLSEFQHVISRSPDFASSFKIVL

CCCc1nn(C)c2c(=O)[nH]c(-c3cc(S(=O)(=O)N4CCN(C)CC4)ccc3OCC)nc12
inactive: [1] | [2] | [3] | [4] | [5] | [6] | [7] | [8] | [9]

CCCCNc1cc(C(=O)O)cc(S(N)(=O)=O)c1Oc1ccccc1
inactive: [10] | [11] | [1] | [2] | [3] | [4] | [5] | [6] | [12] | [13] | [7] | [8] | [9]

CCC(C)n1ncn(-c2ccc(N3CCN(c4ccc(OC[C@H]5CO[C@](Cn6cncn6)(c6ccc(Cl)cc6Cl)O5)cc4)CC3)cc2)c1=O (stereo not given in full)
inactive: [2] | [4] | [5] | [6] | [7] | [9]

CCOC(=O)N1CCC(=C2c3ccc(Cl)cc3CCc3cccnc32)CC1
active: [15] 35.5 µM
inactive: [14] | [1] | [3] | [5] | [6] | [12] | [13] | [7] | [8] | [9]

COc1ccc(-c2ccc3c(N4CCOCC4)nc(N4C[C@@H](C)O[C@@H](C)C4)nc3n2)cc1CO
inactive: [10] | [9]

Cc1c(C)c2c(c(C)c1O)CCC(C)(COc1ccc(CC3SC(=O)NC3=O)cc1)O2 (stereo not given)
inactive: [2] | [4] | [7] | [9]

Cc1cccc(-c2[nH]c(C(C)(C)C)nc2-c2ccc3nccnc3c2)n1
inactive: [14] | [1] | [3] | [4] | [12] | [13] | [7] | [8] | [9]

CCOC(=O)C1=C[C@]2(CC)CCCN3CCc4c(n1c1ccccc41)[C@@H]32
inactive: [14] | [1] | [2] | [3] | [5] | [6] | [12] | [13] | [7] | [8] | [9]

CCc1ccc(CCOc2ccc(CC3SC(=O)NC3=O)cc2)nc1 (stereo not given)
inactive: [2] | [4] | [5] | [7] | [9]
